Results filed as inconclusive are left out. Active and inactive are the calls of the source. The call rests on the fitted dose curve; in most records, active means well fitted curve in the direction sought with a large enough effect; inconclusive means small, poorly fitted or top-dose-only effect, or another doubt; inactive means no such curve, though single readings can be large; an effect the other way counts as inactive or inconclusive.
Assay: Cell Viability - LYMP2-001 (AID 921);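 further: cells exposed to compound for 24 h at 37 °C; 0% = DMSO only and full inhibition = tetraoctylammonium bromide control wells; nearly all actives have a fitted effect of over 70% in size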
Details: LYMP2-001 lymphoblastoid cell viability; series mostly up to 92.2 µM; activity change, negative = cytotoxic: at the top concentration
Summary of the method: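 A lymphoblastoid cell line of human origin was treated with library compounds across a concentration series for 24 hours, and viable cell number was estimated from ATP-driven luciferase light output. Hill modeling gave AC50.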

SMILES | activity change, negative = cytotoxic
Nc1nc(CC(=O)O)cs1 | -5.73% (inactive)
CC(=O)CC(C)C | -15.6% (inactive)
CCCCC(CC)CO (stereo not drawn) | -9.09% (inactive)
CCCCC(=O)N(C)C | -13.2% (inactive)
O=CNc1ccccc1 | -17.7% (inactive)
Clc1ccc(Cl)c(Cl)c1Cl | -13.3% (inactive)
C=CCCCCCCC=C | -4.13% (inactive)
CCCCCCC=O | 0.637% (inactive)
CCCCC(CC)COCC1CO1 (stereo not drawn) | -4.22% (inactive)
Cc1cc(C)cc(N)c1 | -2.23% (inactive)
C=CCOC(=O)COCCC(C)C | -4.47% (inactive)
O=C(O)CNC(=O)c1ccc(CO)o1 | 1.28% (inactive)
C=C(C)C(N)=O | -1.49% (inactive)
CCN(Cc1ccccc1)c1ccccc1 | -10.6% (inactive)
O=C(O)c1cccc(Cl)c1Cl | -17.3% (inactive)
CC(=O)c1cccc([N+](=O)[O-])c1 | -19.6% (inactive)
O=C(O)CNC(=O)c1ccc([N+](=O)[O-])cc1 | 17.1% (inactive)
Nc1c(Cl)cc(Cl)cc1Cl | -24.9% (inactive)
C=CCCCC | -6.81% (inactive)
NC(=O)c1cccc([N+](=O)[O-])c1 | -8.95% (inactive)

SMILES | activity change, negative = cytotoxic
C=C(C)OC(C)=O | 1.03% (inactive)
CC(C)Cc1nccs1 | 5.21% (inactive)
CC(C)c1ccccc1 | -3.59% (inactive)
CCOCCOCC | -2.79% (inactive)
CCC1CO1 (stereo not drawn) | -20.1% (inactive)
NC(=O)CCCCC(N)=O | -9.59% (inactive)
CCOC(C)(C)C | -18.9% (inactive)
CC(N)CN (stereo not drawn) | -36.6% (inactive)
Cc1ccc(C(C)(C)C)cc1 | -3.08% (inactive)
Cc1ccc(C#N)cc1 | -10.6% (inactive)
Cc1ccc(C)cc1 | -14.9% (inactive)
CN(C)CCCCl | 0.473% (inactive)
CC(=O)c1nccs1 | 13.7% (inactive)
CCc1ccccc1 | -6.15% (inactive)
CCCCC(C=O)CC (stereo not drawn) | -20.1% (inactive)
CC(C)=C1CCC(C)CC1=O (stereo not drawn) | -23.8% (inactive)
CCCCCCCCC | -6.18% (inactive)
C=CCCCCCC | -14% (inactive)
Cc1ccc(C)c([N+](=O)[O-])c1 | -17.2% (inactive)

Assay: MultiTox-Fluor Cytotoxicity Assay - LYMP1-001 - Dead Cells (AID 946);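 further: cells exposed to compound for 16 h; 0% = DMSO and 100% = tetraoctylammonium bromide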
Details: LYMP1-001 lymphoblastoid cells, dead-cell protease fluorescence; series mostly up to 92.2 µM; cytotoxicity (dead cells): at the top concentration
Summary of the method: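 In this qHTS, 15 uM tetraoctylammonium bromide defined 100% and DMSO defined basal activity. Lymphoblastoid cells (LYMP1-001, 2500 per well) received compound for 16 hr at 37 C before a fluorogenic dead-cell substrate readout at 485/520 nm.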

SMILES | cytotoxicity (dead cells)
Nc1nc(CC(=O)O)cs1 | -11.5% (inactive)
CC(=O)CC(C)C | 5.46% (inactive)
CCCCC(CC)CO (stereo not drawn) | -6.04% (inactive)
CCCCC(=O)N(C)C | -17.3% (inactive)
O=CNc1ccccc1 | -8.25% (inactive)
Clc1ccc(Cl)c(Cl)c1Cl | -10% (inactive)
C=CCCCCCCC=C | 4.58% (inactive)
CCCCCCC=O | 9.16% (inactive)
CCCCC(CC)COCC1CO1 (stereo not drawn) | -1.72% (inactive)
Cc1cc(C)cc(N)c1 | -16.1% (inactive)
C=CCOC(=O)COCCC(C)C | -5.61% (inactive)
O=C(O)CNC(=O)c1ccc(CO)o1 | 2.26% (inactive)
C=C(C)C(N)=O | -4.33% (inactive)
CCN(Cc1ccccc1)c1ccccc1 | -8.6% (inactive)
O=C(O)c1cccc(Cl)c1Cl | -7.12% (inactive)
CC(=O)c1cccc([N+](=O)[O-])c1 | -2.11% (inactive)
O=C(O)CNC(=O)c1ccc([N+](=O)[O-])cc1 | 7.32% (inactive)
Nc1c(Cl)cc(Cl)cc1Cl | 9.51% (inactive)
C=CCCCC | 14.2% (inactive)
NC(=O)c1cccc([N+](=O)[O-])c1 | -1.25% (inactive)

SMILES | cytotoxicity (dead cells)
C=C(C)OC(C)=O | 1.86% (inactive)
CC(C)Cc1nccs1 | -17.2% (inactive)
CC(C)c1ccccc1 | 2.12% (inactive)
CCOCCOCC | -21% (inactive)
CCC1CO1 (stereo not drawn) | -4.32% (inactive)
NC(=O)CCCCC(N)=O | -9.46% (inactive)
CCOC(C)(C)C | -10.3% (inactive)
CC(N)CN (stereo not drawn) | -12.4% (inactive)
Cc1ccc(C(C)(C)C)cc1 | 12.1% (inactive)
Cc1ccc(C#N)cc1 | 3.93% (inactive)
Cc1ccc(C)cc1 | 5.62% (inactive)
CN(C)CCCCl | 4.66% (inactive)
CC(=O)c1nccs1 | -1.95% (inactive)
CCc1ccccc1 | 9.37% (inactive)
CCCCC(C=O)CC (stereo not drawn) | -11.8% (inactive)
CC(C)=C1CCC(C)CC1=O (stereo not drawn) | 0.942% (inactive)
CCCCCCCCC | -2.66% (inactive)
C=CCCCCCC | 8.59% (inactive)
Cc1ccc(C)c([N+](=O)[O-])c1 | 2.17% (inactive)
